Test results: the supplement of paper PMC11732987, “Enantioselective OTUD7B fragment discovery through chemoproteomics screening and high-throughput optimisation” (Communications Chemistry, 2025)

Columns and labels:
Assay in all cases: log2 ratio of Biotin-Ahx-Ub-VS probe labelling (fragment/DMSO); higher = less target engagement (more negative = stronger competition), active = hit call of the paper (q ≤ 0.05, log2 ratio ≤ -1)
Conditions in all cases: compound concentration: 200 uM; treatment time: 3 h
USP34 = USP34 (UniProt Q70CQ2)
USP34, sequence (Q70CQ2 whole entry, the tested form may be a part): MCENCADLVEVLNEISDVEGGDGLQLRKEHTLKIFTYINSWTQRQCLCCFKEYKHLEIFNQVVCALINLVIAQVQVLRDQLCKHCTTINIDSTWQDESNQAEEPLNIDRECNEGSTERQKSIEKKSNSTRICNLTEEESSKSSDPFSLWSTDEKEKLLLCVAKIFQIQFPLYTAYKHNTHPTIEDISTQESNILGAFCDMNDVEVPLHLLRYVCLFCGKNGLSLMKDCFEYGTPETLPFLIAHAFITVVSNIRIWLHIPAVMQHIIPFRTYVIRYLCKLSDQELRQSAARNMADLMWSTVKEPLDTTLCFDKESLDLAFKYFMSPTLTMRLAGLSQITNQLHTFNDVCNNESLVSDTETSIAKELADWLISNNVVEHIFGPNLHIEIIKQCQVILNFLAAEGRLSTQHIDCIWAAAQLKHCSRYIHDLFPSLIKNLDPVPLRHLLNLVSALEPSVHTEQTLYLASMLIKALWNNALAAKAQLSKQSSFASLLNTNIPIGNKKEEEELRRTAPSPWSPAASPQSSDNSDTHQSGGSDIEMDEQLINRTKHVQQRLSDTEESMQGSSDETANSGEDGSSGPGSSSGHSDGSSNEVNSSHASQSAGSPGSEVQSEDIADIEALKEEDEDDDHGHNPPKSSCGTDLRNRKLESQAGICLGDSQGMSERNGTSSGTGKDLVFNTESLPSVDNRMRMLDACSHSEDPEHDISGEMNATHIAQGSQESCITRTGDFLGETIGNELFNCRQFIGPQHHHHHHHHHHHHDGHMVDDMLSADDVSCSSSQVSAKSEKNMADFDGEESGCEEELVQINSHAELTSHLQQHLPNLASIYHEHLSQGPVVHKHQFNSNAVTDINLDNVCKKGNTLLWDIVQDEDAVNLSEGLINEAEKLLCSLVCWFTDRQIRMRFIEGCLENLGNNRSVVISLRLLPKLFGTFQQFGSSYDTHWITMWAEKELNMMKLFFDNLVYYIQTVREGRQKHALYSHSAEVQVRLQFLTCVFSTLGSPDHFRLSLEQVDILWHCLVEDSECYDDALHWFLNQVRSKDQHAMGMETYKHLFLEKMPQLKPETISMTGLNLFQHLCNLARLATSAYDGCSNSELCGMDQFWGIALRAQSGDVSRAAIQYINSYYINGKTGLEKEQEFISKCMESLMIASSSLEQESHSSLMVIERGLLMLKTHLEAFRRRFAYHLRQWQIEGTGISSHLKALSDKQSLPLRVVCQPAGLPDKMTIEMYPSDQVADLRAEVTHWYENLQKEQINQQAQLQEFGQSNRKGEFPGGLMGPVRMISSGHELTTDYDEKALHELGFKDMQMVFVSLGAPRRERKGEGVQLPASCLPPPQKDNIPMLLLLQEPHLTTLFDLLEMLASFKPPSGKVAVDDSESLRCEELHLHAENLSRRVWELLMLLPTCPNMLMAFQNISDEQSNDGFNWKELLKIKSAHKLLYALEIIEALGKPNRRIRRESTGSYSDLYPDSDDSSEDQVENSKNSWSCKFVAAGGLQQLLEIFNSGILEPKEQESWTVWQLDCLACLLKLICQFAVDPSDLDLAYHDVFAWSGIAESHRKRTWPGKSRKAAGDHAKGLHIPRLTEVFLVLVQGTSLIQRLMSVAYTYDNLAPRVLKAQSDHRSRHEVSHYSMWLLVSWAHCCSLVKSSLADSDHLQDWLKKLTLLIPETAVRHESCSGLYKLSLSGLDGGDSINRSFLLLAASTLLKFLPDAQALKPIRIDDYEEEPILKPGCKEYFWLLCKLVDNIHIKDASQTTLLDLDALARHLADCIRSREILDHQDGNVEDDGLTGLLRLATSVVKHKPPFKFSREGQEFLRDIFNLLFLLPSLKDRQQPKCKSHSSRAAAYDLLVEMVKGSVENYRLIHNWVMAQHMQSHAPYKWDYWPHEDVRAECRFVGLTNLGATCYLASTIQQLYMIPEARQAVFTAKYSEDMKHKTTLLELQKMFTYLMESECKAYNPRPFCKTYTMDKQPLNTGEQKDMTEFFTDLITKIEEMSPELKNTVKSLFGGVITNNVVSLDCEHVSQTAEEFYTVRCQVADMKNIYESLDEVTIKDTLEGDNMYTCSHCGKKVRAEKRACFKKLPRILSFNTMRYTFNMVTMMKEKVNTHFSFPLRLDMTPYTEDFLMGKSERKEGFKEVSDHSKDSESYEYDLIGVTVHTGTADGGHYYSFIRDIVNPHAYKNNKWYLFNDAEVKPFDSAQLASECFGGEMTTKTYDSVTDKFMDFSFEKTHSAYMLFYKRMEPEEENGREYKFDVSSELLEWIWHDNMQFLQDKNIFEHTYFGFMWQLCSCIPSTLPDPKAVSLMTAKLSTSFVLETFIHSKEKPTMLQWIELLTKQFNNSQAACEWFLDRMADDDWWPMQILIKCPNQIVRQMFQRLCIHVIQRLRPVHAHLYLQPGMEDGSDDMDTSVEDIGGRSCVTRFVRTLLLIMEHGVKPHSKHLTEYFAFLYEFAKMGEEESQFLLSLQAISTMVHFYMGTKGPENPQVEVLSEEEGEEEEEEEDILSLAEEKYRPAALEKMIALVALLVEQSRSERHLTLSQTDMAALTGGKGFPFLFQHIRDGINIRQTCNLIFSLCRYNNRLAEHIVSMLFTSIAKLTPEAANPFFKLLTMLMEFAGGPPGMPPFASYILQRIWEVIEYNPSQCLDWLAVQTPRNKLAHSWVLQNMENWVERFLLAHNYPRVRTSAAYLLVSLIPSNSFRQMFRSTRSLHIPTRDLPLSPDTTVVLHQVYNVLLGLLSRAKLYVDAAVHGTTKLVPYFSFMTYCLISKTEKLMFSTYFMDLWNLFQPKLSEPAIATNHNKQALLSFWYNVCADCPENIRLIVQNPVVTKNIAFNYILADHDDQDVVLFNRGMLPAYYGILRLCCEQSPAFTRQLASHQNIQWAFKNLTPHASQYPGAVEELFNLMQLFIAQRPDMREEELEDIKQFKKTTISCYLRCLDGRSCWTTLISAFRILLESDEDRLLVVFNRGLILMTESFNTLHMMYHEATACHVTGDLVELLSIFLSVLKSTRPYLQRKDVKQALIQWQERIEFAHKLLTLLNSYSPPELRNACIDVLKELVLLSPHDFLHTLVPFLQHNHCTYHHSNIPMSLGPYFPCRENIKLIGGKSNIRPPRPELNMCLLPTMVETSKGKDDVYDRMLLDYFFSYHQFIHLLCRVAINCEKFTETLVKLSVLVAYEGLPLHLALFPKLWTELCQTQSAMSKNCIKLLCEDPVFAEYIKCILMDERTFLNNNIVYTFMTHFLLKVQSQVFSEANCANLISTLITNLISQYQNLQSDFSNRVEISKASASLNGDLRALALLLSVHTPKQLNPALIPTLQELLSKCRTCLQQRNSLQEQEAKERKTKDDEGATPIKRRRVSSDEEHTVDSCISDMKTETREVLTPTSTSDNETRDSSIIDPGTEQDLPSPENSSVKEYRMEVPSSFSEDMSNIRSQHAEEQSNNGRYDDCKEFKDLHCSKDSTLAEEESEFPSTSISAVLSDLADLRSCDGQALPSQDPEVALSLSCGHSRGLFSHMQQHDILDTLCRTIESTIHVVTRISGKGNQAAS
In short: (§1)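 Using Biotin-Ahx-Ub-VS at 0.5 µM final for 1 h, DUBs were labelled in HEK293T lysate (495 µg per sample) that had first been treated in triplicate with fragment at 200 µM or vehicle for 3 h. NeutrAvidin enrichment, LysC and trypsin digestion and diaPASEF LC-MS/MS followed. Spectronaut label-free quantities were global-median-normalised. Values are average log2 fragment/vehicle ratios by unpaired t-test, using proteins with ≥2 unique peptides.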

USP36 = molecular target: T1, USP36 (UniProt Q9P275)
T1 sequence (whole entry): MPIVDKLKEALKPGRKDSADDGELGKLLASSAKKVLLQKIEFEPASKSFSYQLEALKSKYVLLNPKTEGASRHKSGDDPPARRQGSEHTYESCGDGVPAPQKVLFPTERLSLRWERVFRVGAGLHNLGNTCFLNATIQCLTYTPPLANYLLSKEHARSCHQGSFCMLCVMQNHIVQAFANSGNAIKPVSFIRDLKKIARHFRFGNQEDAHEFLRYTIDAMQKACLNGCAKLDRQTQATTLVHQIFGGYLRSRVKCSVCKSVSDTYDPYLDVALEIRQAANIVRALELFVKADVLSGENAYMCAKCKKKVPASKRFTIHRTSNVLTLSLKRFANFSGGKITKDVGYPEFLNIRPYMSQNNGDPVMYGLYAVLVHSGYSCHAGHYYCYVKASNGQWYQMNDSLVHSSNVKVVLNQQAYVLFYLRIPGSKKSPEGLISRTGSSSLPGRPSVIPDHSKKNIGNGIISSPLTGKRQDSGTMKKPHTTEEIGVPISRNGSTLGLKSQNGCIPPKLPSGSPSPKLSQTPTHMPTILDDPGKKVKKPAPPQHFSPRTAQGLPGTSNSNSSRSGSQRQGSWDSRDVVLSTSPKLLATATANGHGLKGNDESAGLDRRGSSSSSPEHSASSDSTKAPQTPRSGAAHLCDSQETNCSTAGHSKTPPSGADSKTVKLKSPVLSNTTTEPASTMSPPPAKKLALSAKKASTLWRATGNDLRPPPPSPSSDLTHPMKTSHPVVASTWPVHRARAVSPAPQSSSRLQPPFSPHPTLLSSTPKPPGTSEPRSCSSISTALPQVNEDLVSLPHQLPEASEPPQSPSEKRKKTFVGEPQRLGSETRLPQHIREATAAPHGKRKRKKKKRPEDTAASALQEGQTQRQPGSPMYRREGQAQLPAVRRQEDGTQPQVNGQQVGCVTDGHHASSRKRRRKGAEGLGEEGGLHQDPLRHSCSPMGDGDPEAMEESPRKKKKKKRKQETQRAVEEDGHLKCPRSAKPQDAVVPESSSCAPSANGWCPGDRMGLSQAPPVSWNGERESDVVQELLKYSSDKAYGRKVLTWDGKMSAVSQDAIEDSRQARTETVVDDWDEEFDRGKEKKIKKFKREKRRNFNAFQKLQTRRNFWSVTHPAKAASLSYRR
In short: as §1

USP38 = molecular target: T2, USP38 (UniProt Q8NB14)
T2 sequence (whole entry): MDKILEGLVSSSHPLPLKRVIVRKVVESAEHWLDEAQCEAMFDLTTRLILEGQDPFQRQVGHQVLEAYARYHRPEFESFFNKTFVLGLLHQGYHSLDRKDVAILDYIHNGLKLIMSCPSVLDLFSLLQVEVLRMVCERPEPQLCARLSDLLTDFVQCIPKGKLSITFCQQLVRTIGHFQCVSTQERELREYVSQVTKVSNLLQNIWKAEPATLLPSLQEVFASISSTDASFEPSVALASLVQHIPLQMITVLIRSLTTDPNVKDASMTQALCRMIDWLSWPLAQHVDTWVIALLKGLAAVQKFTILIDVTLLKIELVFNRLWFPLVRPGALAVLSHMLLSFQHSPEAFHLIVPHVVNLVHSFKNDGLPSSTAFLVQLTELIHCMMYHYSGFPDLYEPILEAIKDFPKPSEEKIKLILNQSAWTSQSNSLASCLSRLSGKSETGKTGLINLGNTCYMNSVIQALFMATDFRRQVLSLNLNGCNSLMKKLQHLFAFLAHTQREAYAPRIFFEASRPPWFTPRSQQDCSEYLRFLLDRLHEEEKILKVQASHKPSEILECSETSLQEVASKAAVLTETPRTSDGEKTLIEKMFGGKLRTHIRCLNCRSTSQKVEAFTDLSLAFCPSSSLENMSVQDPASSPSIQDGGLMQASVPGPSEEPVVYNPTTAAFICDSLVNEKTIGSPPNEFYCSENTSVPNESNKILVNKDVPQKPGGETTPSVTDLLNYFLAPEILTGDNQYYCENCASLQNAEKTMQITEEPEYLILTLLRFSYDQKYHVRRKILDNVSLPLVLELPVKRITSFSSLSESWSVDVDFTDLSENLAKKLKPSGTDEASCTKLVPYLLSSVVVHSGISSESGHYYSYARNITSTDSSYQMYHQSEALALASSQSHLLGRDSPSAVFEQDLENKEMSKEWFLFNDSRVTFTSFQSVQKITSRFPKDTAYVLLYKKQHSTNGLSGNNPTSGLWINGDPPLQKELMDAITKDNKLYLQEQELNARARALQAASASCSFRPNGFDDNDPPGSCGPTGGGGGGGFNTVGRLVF
In short: as §1

USP39 = molecular target: T3, USP39 (UniProt Q53GS9)
T3 sequence (whole entry): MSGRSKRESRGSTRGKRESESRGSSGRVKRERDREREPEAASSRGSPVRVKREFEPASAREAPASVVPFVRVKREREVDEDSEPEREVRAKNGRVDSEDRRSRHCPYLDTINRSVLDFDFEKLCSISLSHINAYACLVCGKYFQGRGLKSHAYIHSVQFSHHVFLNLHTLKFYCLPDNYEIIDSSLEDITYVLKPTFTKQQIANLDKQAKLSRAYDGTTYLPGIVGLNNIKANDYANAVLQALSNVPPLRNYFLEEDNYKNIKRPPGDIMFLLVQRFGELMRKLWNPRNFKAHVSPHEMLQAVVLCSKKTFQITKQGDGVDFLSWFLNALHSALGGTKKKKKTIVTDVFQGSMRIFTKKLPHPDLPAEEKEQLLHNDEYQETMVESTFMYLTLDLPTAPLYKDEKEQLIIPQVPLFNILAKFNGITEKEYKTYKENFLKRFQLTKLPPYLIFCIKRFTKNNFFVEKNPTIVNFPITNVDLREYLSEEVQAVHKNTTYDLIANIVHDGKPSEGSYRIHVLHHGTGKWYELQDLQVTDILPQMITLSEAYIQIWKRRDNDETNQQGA
In short: as §1

USP4 = molecular target: T4, USP4 (UniProt Q13107)
T4 sequence (whole entry): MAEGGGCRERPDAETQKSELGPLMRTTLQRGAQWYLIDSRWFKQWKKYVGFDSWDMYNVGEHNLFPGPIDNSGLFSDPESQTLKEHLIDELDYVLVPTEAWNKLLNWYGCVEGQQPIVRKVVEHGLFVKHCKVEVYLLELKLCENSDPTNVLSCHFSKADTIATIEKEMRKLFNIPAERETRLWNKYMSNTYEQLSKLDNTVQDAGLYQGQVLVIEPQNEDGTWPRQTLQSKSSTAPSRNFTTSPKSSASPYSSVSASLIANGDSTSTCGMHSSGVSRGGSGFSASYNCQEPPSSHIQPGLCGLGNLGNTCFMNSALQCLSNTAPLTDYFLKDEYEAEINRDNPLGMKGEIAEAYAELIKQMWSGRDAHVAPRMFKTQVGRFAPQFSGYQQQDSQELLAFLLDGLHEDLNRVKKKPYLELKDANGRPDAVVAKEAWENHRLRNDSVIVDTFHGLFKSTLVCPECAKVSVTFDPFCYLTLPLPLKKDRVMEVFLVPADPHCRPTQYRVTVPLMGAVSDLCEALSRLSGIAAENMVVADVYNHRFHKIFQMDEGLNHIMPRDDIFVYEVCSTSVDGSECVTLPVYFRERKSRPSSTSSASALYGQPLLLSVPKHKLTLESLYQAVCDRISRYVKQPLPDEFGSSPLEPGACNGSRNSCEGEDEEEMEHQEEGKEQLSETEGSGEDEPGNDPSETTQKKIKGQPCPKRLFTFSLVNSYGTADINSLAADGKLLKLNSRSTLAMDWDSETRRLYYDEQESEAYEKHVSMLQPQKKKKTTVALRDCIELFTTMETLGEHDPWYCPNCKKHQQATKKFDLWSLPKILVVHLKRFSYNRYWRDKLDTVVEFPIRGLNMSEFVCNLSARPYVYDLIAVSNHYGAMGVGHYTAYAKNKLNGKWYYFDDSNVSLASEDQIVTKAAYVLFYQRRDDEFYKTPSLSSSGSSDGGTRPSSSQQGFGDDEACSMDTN
In short: as §1

Measured: log2 ratio of Biotin-Ahx-Ub-VS probe labelling

O=C(CCl)N1CCCCCC1c1ncon1 (stereo not given)
inactive: USP34 0.0612 | USP36 -0.0657 | USP38 0.0218 | USP39 -0.043 | USP4 -0.0581
